Experimental data from PubChem BioAssay (NCATS).
Records with an inconclusive call do not appear. Unmarked numbers belong to inactive results. Activity calls are given as the source filed them. Calls follow the shape of the dose curve; as a rule, active = well fitted cell-killing curve with a large enough effect; inconclusive = small, poorly fitted or top-dose-only effect; inactive = flat fitted curve, though single readings scatter.

Test: Cell Viability - LYMP2-011 (AID 969); also: nearly all actives have a fitted effect of over 60% in size;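 as to viability change, negative = cytotoxic: 0% = DMSO only and full inhibition = 92 µM tetraoctylammonium bromide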
Settings: LYMP2-011 lymphoblastoid cells viability; series mostly up to 92.2 µM; viability change, negative = cytotoxic: at the top concentration
Description: NIH Chemical Genomics Center [NCGC]
NIH Molecular Libraries Screening Centers Network [MLSCN]
National Institutes of Environmental Health Sciences [NIEHS]
National Toxicology Program [NTP]
We have developed a 1536-well cell-based assay for quantitative high throughput screening (qHTS) against a number of cell lines to determine in vitro cytotoxicity of small molecules. This particular assay uses a human lymphoblastoid cell line (LYMP2-011) purchased from Coriell Institute for Medical Research.
NCGC Assay Protocol Summary:
The CellTiter-Glo luminescent cell viability assay (Promega) is a homogeneous method to measure the number of viable cells in culture. The end point readout of this assay is based on quantitation of intracellular ATP, an indicator of metabolic activity, using the luciferase reaction. Luciferase catalyzes the oxidation of beetle Luciferin to oxyluciferin and light in the presence of ATP. The luminescent signal is proportional to amount of ATP present.
Using the CellTiter-Glo luminescent cell viability assay, the amount of cellular ATP was measured in the lymphoblastoid cell line with complete culture medium following compound treatment for 24 hours. The assay was performed in opaque white Kalypsys 1536-well plates. In the screen, tetraoctylammonium bromide was used as positive control. Library compounds were measured for their ability to cause acute toxicity in the cell line, as reflected by a decrease in intracellular ATP levels, in a concentration-dependent manner. […] AC50 values were determined from concentration-response data modeled with the standard Hill equation.
qHTS protocol for CellTiter Glo lymphoblastoid cellular assay
[Step] [Parameter] [Value] [Description]
1. Reagent; 5 uL; 2500 lymphoblastoid cells/well
2. Time; 5 hr; 37 C incubation
4. Controls; 23 nL; Tetraoctylammonium bromide 6.4pM to 92 uM
5. Time; 24 hr; 37 C incubation
6. Reagent; 5 uL; CellTiter Glo reagent
7. Time; 30 min; Room Temperature
8. Detection; Luminescence; Viewlux plate reader
Keywords: cell viability, cytotoxicity, lymphoblastoid cell line, luminescence, NTPHTS, NTPHTS_NCGC, NIEHS, DSSTox, MLSMR, MLSCN, NIH Roadmap, qHTS, NCGC
Potency is read from the fitted curve at half-maximal effect.

SMILES	viability change, negative = cytotoxic [%]	Potency
C=CCOC(=O)COCCC(C)C	1.67	
O=C1OC(=O)c2c(Br)c(Br)c(Br)c(Br)c21	4.96	
CCNc1ccccc1	3.65	
Cc1cc(C)c(N)cc1C	2.13	
O=[N+]([O-])c1c(Cl)cc(Cl)cc1Cl	-1.36	
CC(=O)OC(C)=O	-5.11	
Cc1ccc(C)c(O)c1	4.33	
Oc1cccc(Nc2ccccc2)c1	-3.09	
CCCCCCCN	-3.56	
CCCCC/C=C/C=C/C=O		39.8 µM (active)
N#CCc1ccccc1[N+](=O)[O-]	5.13	
CC(N)CN (stereo not given)	-0.428	
Cc1ccc(CO)cc1	-1.44	
Cc1ccc(C)cc1	-9.51	
O=[N+]([O-])c1ccc2nc[nH]c2c1	-3.98	
Nc1ccc(F)cc1F	-0.42	
CN(C)c1cccc(O)c1	-3.23	
NC(=S)NNC(N)=S	-0.793	
O=[N+]([O-])c1ccccc1CCO	-3.36	
COc1ccc(OC)cc1	-0.453	

SMILES	viability change, negative = cytotoxic [%]	Potency
C/C=C(/C)C#N	0.749	
Cc1ccc2cccnc2c1	1.29	
Nc1ccc([N+](=O)[O-])c(N)c1	-6.38	
CCCCCCCCC/C=C/CC1CC(=O)OC1=O (stereo not given)	-0.686	
Fc1ccccc1	-2.72	
CC(C)Cc1nccs1	1.03	
CCN(Cc1ccccc1)c1ccccc1	-7.13	
N#Cc1ccccc1	-2.64	
Cc1ccc2ccccc2c1[N+](=O)[O-]	1.96	
Cc1ccc(C(=O)O)cc1	-1.99	
Cc1cccc2sc(N)nc12	-0.538	
Clc1ccccn1	-4.63	
COc1ccc(N)c(C)c1	-1.29	
O=C(O)c1ccc(Cl)c(Cl)c1	-0.633	
Cc1cccc([N+](=O)[O-])c1C(=O)O	3.63	
Cc1ccc(C)c([N+](=O)[O-])c1	-6.58	
Nc1nc2ccccc2[nH]1	-7.98	
O=Cc1ccc(Cl)cc1	0.833	
Nc1cccc(S(=O)(=O)O)c1	-5.31	
CNc1ccccc1	2.27	
